# Rows were chosen to be rich in hits. Some 6.7% of all compounds tested hit in one or more screens of this group.
# C diff growth: C. difficile growth inhibition; Clostridium difficile clinical isolate growth, OD600, 24 h; hits give low values; growth activity, negative = inhibition, % at 16 µg/mL (by protocol); hit rate 0.25% among 86,000;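 active = mean growth activity at or below -80% and every replicate also at or below -80%; inconclusive = mean at or below -80% but some replicate above -80%; inactive = mean growth activity above -80%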;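 note: 0% = DMSO wells and -100% = levofloxacin 16 µg/mL wells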
# T cruzi growth-1: T. cruzi proliferation inhibition; T. cruzi beta-gal in NIH3T3, GalScreen luminescence, 90 h; inhibition, % at 8.34 µM; hit rate 5.9% among 77,000; AID 624255;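 active = mean inhibition above about 93%, with at least 55% of replicates each passing it, limit read from the data, passing the limit was not always enough; inconclusive = only one of those two conditions holds; inactive = neither condition holds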
# Pf Dd2 growth: inhibitors of Plasmodium falciparum Dd2 growth. hit rate 2.3% among 94,000. activity change, % at 10 µM. P. falciparum Dd2 growth, SYBR Green, 72 h; hits give low values. AID 1159554; in the data active = activity change below about -80%; inconclusive = no clear call, values can overlap the other calls
# T cruzi growth-2: inhibitors of T. cruzi proliferation. T. cruzi beta-gal in NIH3T3, GalScreen luminescence, 90 h. inhibition, % at 8.35 µM. shares compounds with T cruzi growth-1. hit rate 72% among 5,600;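 active = mean replicate inhibition above about 95% and at least 55% of replicates individually reaching it, limit read from the data; inconclusive = only one of the two criteria is met; inactive = neither criterion is met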
# T cruzi growth-3: blocks T. cruzi growth in NIH3T3 host cells. shares compounds with T cruzi growth-1. T. cruzi beta-gal in NIH3T3, GalScreen luminescence, 90 h. inhibition, % at 2.09 µM. hit rate 21% among 5,600;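 active = mean inhibition above about 95%, with at least 55% of replicates also reaching it, limit read from the data; inconclusive = meets just one of the two conditions; inactive = meets neither condition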;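 note: plate controls were neutral control median for no effect and positive control median for full effect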
# 3T3 cytotox: cytotoxicity in mouse NIH/3T3 fibroblasts. shares compounds with T cruzi growth-1. hit rate 14% among 5,600. NIH/3T3 viability, CellTiter-Glo ATP luminescence, 90 h. cytotoxicity (signal decrease), % at 8.35 µM;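 active = mean signal decrease across replicates above about 35% based on untreated-well scatter, with enough replicates individually passing, limit read from the data; inconclusive = no rule stated though some were filed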;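 note: 0% = median of neutral control wells and 100% = median of positive control wells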
# 3T3 cytotox 2: cytotoxicity in mouse NIH/3T3 fibroblasts | shares compounds with T cruzi growth-1 | NIH/3T3 viability, CellTiter-Glo ATP luminescence, 90 h | inhibition, % at 24.9 µM | hit rate 56% among 5,600 | AID 651744;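 active = mean loss of cell viability signal at or above a set limit, and enough replicates individually reaching it; inconclusive = meets only the mean limit or only the replicate share; inactive = meets neither condition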;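 note: 0% = median of neutral control wells and 100% = median of positive control wells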
# * marks the source's active call; other numbers are inactive results; ? = inconclusive; nt = no result shown; ! = not confirmed by another sample.
SMILES,C diff growth,T cruzi growth-1,Pf Dd2 growth,T cruzi growth-2,T cruzi growth-3,3T3 cytotox,3T3 cytotox 2
O=C(Cc1ccccn1)N1CCCCN2[C@@H](CO)[C@@H](c3ccc(Br)cc3)[C@@H]2C1,5,33,-5,nt,nt,nt,nt
O=C(Cc1ccccc1)N1CCCCN2[C@H](CO)[C@@H](c3ccc(-c4ccccc4)cc3)[C@@H]2C1,50,31,15,nt,nt,nt,nt
N#Cc1ccc(-c2ccc([C@@H]3[C@@H](CO)N4CCCCN(C(=O)Cc5ccccc5)C[C@H]34)cc2)cc1,1,42,18,nt,nt,nt,nt
COC(=O)[C@@H]1[C@@H](CO)[C@@H]2Cn3c(ccc(C4=CCCCC4)c3=O)[C@H]1N2Cc1ccccc1OC,0,nt,-16,nt,nt,nt,nt
COc1ccc(C#Cc2ccc([C@H]3[C@@H](CO)N4CCCCN(C(=O)Cc5cccnc5)C[C@@H]34)cc2)cc1,-14,125*,-7,99*,103*,36*,86*
O=C(O)[C@@H]1[C@@H](CO)[C@@H]2Cn3c(ccc(-c4ccncc4)c3=O)[C@H]1N2S(=O)(=O)c1ccccc1F,-2,-110,nt,nt,nt,nt,nt
CCC(=O)N1[C@@H]2Cn3c(ccc(-c4cccc(F)c4)c3=O)[C@H]1[C@@H](C(=O)OC)[C@@H]2CO,6,19,6,nt,nt,nt,nt
CCC(=O)N1[C@@H]2c3ccc(C4=CCCC4)c(=O)n3C[C@H]1[C@H](CO)[C@H]2C(=O)OC,3,1,0,nt,nt,nt,nt
CN1[C@H](CO)[C@H]2c3ccccc3NC[C@H]21,19,8,-36,nt,nt,nt,nt
C/C=C/c1ccc(C2[C@@H]3CN(Cc4cccnc4)C[C@H]2N3)cc1 (some centres undefined),0,nt,-84*!,nt,nt,nt,nt
O=C(NC[C@H]1CC[C@H]2[C@H](CN2Cc2cccnc2)O1)C1CC1,-6,nt,44,nt,nt,nt,nt
C[C@H]1CN([C@@H](C)CO)C(=O)CCCn2nncc2CO[C@@H]1CN(C)C(=O)Oc1ccc2ccccc2c1,nt,36,-1,nt,nt,nt,nt
COc1ccc(C#Cc2ccc([C@@H]3[C@@H](CO)N4CCCCN(C(=O)Cc5cccnc5)C[C@@H]34)cc2)cc1,-8,108*,-20,113*,60,12,103*
C/C=C/c1ccc(C2[C@H]3CNC[C@@H]2N3CC2CCCCC2)cc1 (some centres undefined),-10,nt,39,nt,nt,nt,nt
C/C=C/c1ccc(C2[C@@H]3CN(C(C)=O)C[C@H]2N3)cc1 (some centres undefined),2,nt,-7,nt,nt,nt,nt
CC=Cc1ccc2n(c1=O)C[C@H]1[C@H](CO)[C@@H](C(=O)O)[C@@H]2N1S(=O)(=O)c1ccccc1F (mixture of isomers),-2,28,nt,nt,nt,nt,nt
COc1ccc(-c2ccc([C@H]3[C@H]4CN(C(=O)Cc5ccccc5)CCCCN4[C@H]3CO)cc2)cc1,6,74,-41,nt,nt,nt,nt
O=C(Cc1ccccn1)N1CCCCN2[C@H](C1)[C@@H](c1ccc(-c3ccccc3F)cc1)[C@@H]2CO,0,3,-58,nt,nt,nt,nt
